Several values for one entry are separate records, joined by “and”; a condition that tells them apart may be missing. Equal entries are not always repeated. Hit rate of the full screen: of about 4,800 compounds, about 410 (8.5%) showed an effect of 50% or more. Shown is part of a subset that was picked to be rich in strong results.
Tested on: Plasmodium falciparum
Experiment: Confirmatory screen in NF54 pLDH assay, in single point, at 2uM, 72h
Type: functional, Erythrocyte
Details: timepoint 72 hour

| Structure (SMILES) | % Inhibition | % Inhibition (2 µM) |
| --- | --- | --- |
| Nc1ncc(C(=O)N2CCC3(CCCCCC3)C2)s1 | 98% |  |
| Oc1ccc2ncccc2c1[C@@H](Nc1ccccn1)c1cccc(Br)c1 | 77% |  |
| O=C(NCc1cccc(F)c1)[C@H]1CCCN(c2nc3ccccc3n(Cc3ccccc3)c2=O)C1 | 5% |  |
| Cc1cc(C)nc(-n2nc(-c3ccc(Cl)cc3)c3c2NC(=O)C[C@@H]3c2ccc3c(c2)OCO3)n1 | 2% |  |
| O=S(=O)(c1cccc(Cl)c1)N1CCc2nc(N3CCCCC3)nc(Oc3ccccc3)c2C1 | 78% |  |
| CN1CCC(Nc2ncnc3c2cnn3C)C1c1ccc(Cl)cc1 (centres undefined) | 12% |  |
| COc1ccccc1NC(=O)c1cnn2c3c(cnc12)CCCCC3 | 3% |  |
| CC(C)COc1ccc(/C(N)=N/O)cc1 | -20% |  |
| Cc1n[nH]cc1Nc1ccnc(C(C)(C)C)n1 | 7% |  |
| CCN1C(=O)Cc2cc(NS(=O)(=O)Cc3ccccc3)ccc21 | 12% |  |
| O=c1[nH]nc(-c2ccc3c(c2)CCC3)c2ccccc12 | -1% |  |
| Cn1cc(Cl)c(C(=O)Nc2cccc(S(=O)(=O)N3CCOCC3)c2)n1 | 13% |  |
| Clc1cccc(-c2c[nH]c([C@@H]3COCCN3C3CCOCC3)n2)c1 | -16% |  |
| COc1ccc2c(c1)OC13CCN(C)CC1C2C(C(=O)c1ccccc1OC)C(=O)N3 (centres undefined) | 10% |  |
| NC(=O)CCc1ccc(S(=O)(=O)Cl)cc1 | 13% |  |
| Cc1cccc(Oc2cc(N)cc(Oc3cccc(C)c3)c2)c1 | 8% |  |
| Nc1ccccc1-c1nc(Nc2ncccn2)n[nH]1 | 7% |  |
| O=S(=O)(NC1CCCCC1)c1ccc(Cl)c(S(=O)(=O)NC2CCCCC2)c1 | 6% |  |
| Cc1cc(OCc2ccc(C(=O)Nc3ncn(Cc4c(F)cccc4Cl)n3)o2)ccc1Cl | 0% |  |
| COc1ccc(N2CCN(C(=O)c3ccc(F)cc3)[C@@H](C)C2=O)cc1 | 11% |  |
| COc1ccc2cc3n(c2c1)C[C@@](C)(C(=O)NC1CCCC1)N(Cc1ccc(F)cc1)C3=O | 13% |  |
| c1coc(CNc2nc(Nc3cccc4ccccc34)nc3ccccc23)c1 | 50% |  |
| Nc1ccnc(OCc2ccccc2)n1 | -16% |  |
| O=C(Nc1cccc(OCCn2cncn2)c1)[C@@H]1CCCc2ccccc21 | -19% |  |
| c1ccc(CC2CCN(c3[nH]cnc4ncnc3-4)CC2)cc1 | 11% |  |
| Cc1ccc(S(=O)(=O)CC(=O)NC(C)(C)C)cc1 | 5% |  |

| Structure (SMILES) | % Inhibition | % Inhibition (2 µM) |
| --- | --- | --- |
| Cc1ccc(S(=O)(=O)N(CC(=O)NC2CCN(C)CC2)c2cccc(Cl)c2)cc1 | 2% |  |
| C=CCNC(=O)CCC(=O)NCc1ccco1 | 13% |  |
| CCC(=O)Nc1nc2c(OC)cc(NS(=O)(=O)c3c(C)noc3C)cc2s1 | 10% |  |
| CCc1sc(N(C(=O)CCc2ccccc2)c2ccc(C)cc2C)nc1-c1ccc(OC)cc1 | 9% |  |
| COc1cc(-c2nc3ncnn3c(N)c2C#N)cc(OC)c1OC | -17% |  |
| Cc1cc(C)c(S(=O)(=O)Cc2ccccc2)c(O)n1 | 12% |  |
| Cc1nn(-c2ccccc2)c2c1[C@@H](c1ccc(C(F)(F)F)cc1)N(c1ccccc1)C(=O)N2 | 9% |  |
| CC1CC(C(=O)Nc2[nH]c(=O)ncc2F)CC(C)(C)C1 (centres undefined) | 84% |  |
| Cn1c(-c2ccc(Br)cc2)c[n+](CC(=O)c2ccc(Br)cc2)c1N | -4% |  |
| COc1cc(CN(C)[C@H]2CCc3nnc(C4CCOCC4)n3CC2)cc(OC)c1 | 1% |  |
| Cc1[nH]c2ccnn2c(=O)c1CC(=O)N1CC[C@H](C)c2cccc(O)c21 | 2% |  |
| O=C(C[C@H]1CCCN1c1ccnc(C2CC2)n1)c1ccco1 | 12% |  |
| CCC[C@H](C)c1nc(N2CCN(C(=O)Cc3ccc(OC)cc3)CC2)c2cnn(-c3ccccc3)c2n1 | 9% |  |
| Cc1nc2ccc(Cl)cc2c(-c2ccccc2)c1C1=NN(S(C)(=O)=O)[C@H](c2ccccc2Cl)C1 | -14% |  |
| CC1=CC(=[N+](CCO)CCO)C=C/C1=C(\c1ccc(N(CCO)CCO)cc1C)c1ccccc1Cl | 87% |  |
| Cc1noc(C)c1NS(=O)(=O)c1ccc2c(c1)OCCCO2 | 0% |  |
| O=C(CN1C[C@@H](c2ccccc2)Oc2ccccc2C1=O)Nc1ccccc1 | -14% |  |
| Cc1noc(C)c1CNc1cc(S(=O)(=O)N2CCCCC2)ccc1Oc1ccccc1 | 14% |  |
| CCc1ccc(C(=O)Nc2cnc(-n3ccnc3)nc2)cc1 | 29% |  |
| Cc1ccc(C(=O)C[n+]2cc(-c3ccc(Br)cc3)n(C)c2N)cc1 | -16% |  |
| O=S(=O)(c1c(Cl)cccc1Cl)N1CCC[C@@H]1CN1CCCC1 | 8% |  |
| O=S(=O)(c1ccc(F)c(Cl)c1)N1CC[C@H](Oc2ccncc2Cl)C1 | 89% |  |
| O=c1[nH]c2cc(Cl)c(S(=O)(=O)Cl)cc2[nH]1 | 6% |  |
| C[C@@H](C(=O)Nc1ncc[nH]1)c1ccc2c(c1)[nH]c1ccc(Cl)cc12 | 16% |  |
| COc1cc(-c2nc3ccccc3s2)ccc1OCc1cccc2ccccc12 | 0% |  |
| O=C(/N=C(/c1ccccc1)N1CCCCC1)C(F)(F)C(F)(F)C(F)(F)C(F)(F)C(F)(F)C(F)(F)F |  | 1% and 0% |

| Structure (SMILES) | % Inhibition | % Inhibition (2 µM) |
| --- | --- | --- |
| C#CCN(C(=O)NC1CCN(C(C)=O)CC1)C1CCCC1 | -12% |  |
| Cc1ccc(-c2ccnc3c(C(=O)N4CCOCC4)cnn23)cc1C | 2% |  |
| N#CC1(c2ccccc2)c2ccccc2C(=O)c2ccccc21 | -4% |  |
| O=C(Nc1cccc(Cl)c1)c1ccc(-c2cnc(N3CCCC3)nc2)cc1 | -19% |  |
| CC(C)(C)N(CC(N)=O)CC(=O)NC(=O)NC1CCCCC1 | 8% |  |
| CC(=O)Nc1ccc(C)cc1S(=O)(=O)N1CC=C(c2c(C)n(Cc3ccccc3C)c3ccccc23)CC1 | 90% |  |
| Cc1nnc(-c2ccccc2NC(=O)CCC2CCC(C)O2)o1 (centres undefined) | -16% |  |
| CC1(C)OCc2cc(CNc3ccc4oc(=O)[nH]c4c3)ccc2O1 | 100% |  |
| CN(C)c1ccc2c(c1)CN(C(=O)c1ccccc1S(C)(=O)=O)CC2 | -5% |  |
| Cc1[nH]ccc1C(=O)N1CC[C@]2(CCN(C(=O)OC(C)(C)C)C2)C1 | 13% |  |
| Cc1ccc(OCC(=O)Nc2ccc(N3CCn4c(nc5ccccc54)C3)cc2Cl)cc1 | -20% |  |
| CC(C)[C@@H]1CCc2ccccc2N1Cc1nc(N)nc(N(C)C)n1 | 6% |  |
| CCCCN1CCN(C(=O)CN2CCN(Cc3ccc(F)cc3Cl)C2=O)CC1 | 1% |  |
| COc1ccc(CN2CC[C@@H]3C(=O)NCCCCCCN(Cc4ccncc4)[C@@H]3C2)cc1Cn1ccnc1 | 37% |  |
| C=CCNC(=NC)NC1CCN(c2cc(OC)cc(OC)c2)CC1 | 7% |  |
| O=C(Nc1nncs1)c1cccc(C(=O)Nc2nncs2)n1 | 64% |  |
| Cc1ccc(-c2ccnc3c(C(=O)NC4CC4)cnn23)cc1C | 4% |  |
| c1ccc(C2=NN(c3ccc(-c4cc(-c5ccccc5)[n+](-c5ccccc5)c(-c5ccccc5)c4)cc3)[C@H](c3ccccc3)C2)cc1 | 97% |  |
| Clc1ccc2c(c1)CC[C@@H]2NCc1nnc2n1CCC2 | 3% |  |
| O=C1[C@@H]2CCCN2C(=O)N1Cc1ccnc(OC2CCOCC2)c1 | -11% |  |
| CC(C)C(=O)Nc1ccc(-c2cc(-c3ccc(NC(=O)C(C)C)cc3)nc(-c3ccncc3)n2)cc1 | 42% |  |
| CO[C@@H](CNc1nc(C)c(S(N)(=O)=O)s1)c1ccc(F)cc1 | -17% |  |
| O=C(c1cnc2ccccc2n1)N1CCCC1 | -1% |  |
| CC(=O)N1C(C(=O)O)Cc2c([nH]c3ccccc23)C1c1ccc2c(c1)OCO2 (centres undefined) | 5% |  |
| CN(C)CCCNc1nc(N2CCCC2)c2c(c1C#N)CCN(C)C2 | 14% |  |
| CN1CC[C@H](CN(C)Cc2ccc3cc(O)ccc3c2)C1 | 36% |  |

| Structure (SMILES) | % Inhibition | % Inhibition (2 µM) |
| --- | --- | --- |
| Cc1cc[n+]2c(-c3ccccc3)cc(-c3ccccc3)nc2c1 | 50% |  |
| O=C(c1cccc2cc[nH]c12)N(CC1CC1)C1CC1 | 12% |  |
| COc1cc(Br)cc(C#N)c1O | 9% |  |
| O=C(Nc1cc(-c2onc3c2CCCC3)cc(C(F)(F)F)c1)c1cncc(Br)c1 | 95% |  |
| Cc1cccc(Nc2nc(-c3cnc(N4CCN(C)CC4)nc3C)cc(=O)[nH]2)c1 | 4% |  |
| Cc1cc(NC(=O)c2ccc(COc3ccc4ccccc4c3)o2)nn1C | 13% |  |
| CCc1ncsc1C(=O)OCC1(C#N)CCOCC1 | -2% |  |
| COCc1c(C(=O)N2CCC[C@@H]2CCc2ncc(C)n2C(C)C)noc1C | 13% |  |
| Clc1ccc(-c2noc(C3CNC3)n2)cc1 | 15% |  |
| CCOC(=O)[C@@H]1C(=O)Nc2cc(OC)ccc21 | 9% |  |
| Cc1cnc(C2CCC2)n1CCNS(=O)(=O)c1ccccc1 | 2% |  |
| CCc1nnc2cc(N3CCN(C(=O)c4ccc(OC)cc4)CC3)cnn12 | 11% |  |
| O=C(NCC1(Cc2ccccc2)CCC1)N(CCO)C1CC1 | -1% |  |
| COc1ccc(OC)c(S(=O)(=O)N2C[C@H]3CCCC(=O)N[C@H]3C2)c1 | 9% |  |
| FC(F)(F)c1cnc(-c2csc(NC3CCCCC3)n2)c(Cl)c1 | 15% |  |
| Cc1cc(C)n(-c2ccc(N3CC4CCC3C4)nc2)n1 (centres undefined) | -2% |  |
| Cc1ccc(C)c(NC(=O)CC(=O)O)c1 | -8% |  |
| CCCN1C(=O)c2ccccc2N2C(=O)CC[C@@]12C(=O)Nc1ccc(OC)cc1 | 92% |  |
| CC1CC(C)CN(C(=O)c2cc(NC(=O)c3ccccc3)n(C)n2)C1 (centres undefined) | -14% |  |
| CCOC(=O)NC(c1ccccc1F)C1CCCCC1=O (centres undefined) | 1% |  |
| O=C(CNC(=O)c1ccc(C(F)(F)F)cc1)Nc1cnc2c(c1)COCC2 | 4% |  |
| Brc1ccc(Oc2ncc(CN3CCOCC3)s2)cc1 | 7% |  |
| CCn1cc(Cl)c(-c2nnc(-c3cccs3)o2)n1 | 0% |  |
| Cc1ccc(C2=C[C@@H](c3ccc(Cl)cc3)n3nc(NC(=O)c4ccccc4)nc3N2)cc1 | 90% |  |
| COc1cc(C(=O)Nc2scnc2C)cc(OC)c1OC | 7% |  |
| N#Cc1cc2cc(Cl)cnc2nc1N1CCCCC1 | 16% |  |
